# Several values for one entry are separate records, joined by “and”; a condition that tells them apart may be missing. Equal entries are not always repeated. Hit rate of the full screen: of about 74,000 compounds, about 1,100 (1.5%) were called active. Roughly 5% stayed inconclusive and do not appear here. The entries come from a sample that favours actives as a whole. Entries that show only a call come without a potency. Values without a mark were called inactive. Calls come from the whole dose curve; as a rule, active = well fitted inhibition curve with a large enough effect; inconclusive = small, poorly fitted or top-dose-only effect; inactive = no such curve, though single readings can be large or run the other way. Non-standard residues stand in square brackets, D forms with d. Residues, ends and D or L forms follow the SMILES beside them. Groups on a side chain read outwards from the residue. *: point of attachment. X2 = CCC(C)C(N)C1=NC(C(=O)*)CS1; Orn = NCCC[CH](N)C(=O)O
# Biological target: Polyunsaturated fatty acid lipoxygenase ALOX15 (Homo sapiens) (UniProt P16050)
# Sequence (P16050 whole entry, looked up): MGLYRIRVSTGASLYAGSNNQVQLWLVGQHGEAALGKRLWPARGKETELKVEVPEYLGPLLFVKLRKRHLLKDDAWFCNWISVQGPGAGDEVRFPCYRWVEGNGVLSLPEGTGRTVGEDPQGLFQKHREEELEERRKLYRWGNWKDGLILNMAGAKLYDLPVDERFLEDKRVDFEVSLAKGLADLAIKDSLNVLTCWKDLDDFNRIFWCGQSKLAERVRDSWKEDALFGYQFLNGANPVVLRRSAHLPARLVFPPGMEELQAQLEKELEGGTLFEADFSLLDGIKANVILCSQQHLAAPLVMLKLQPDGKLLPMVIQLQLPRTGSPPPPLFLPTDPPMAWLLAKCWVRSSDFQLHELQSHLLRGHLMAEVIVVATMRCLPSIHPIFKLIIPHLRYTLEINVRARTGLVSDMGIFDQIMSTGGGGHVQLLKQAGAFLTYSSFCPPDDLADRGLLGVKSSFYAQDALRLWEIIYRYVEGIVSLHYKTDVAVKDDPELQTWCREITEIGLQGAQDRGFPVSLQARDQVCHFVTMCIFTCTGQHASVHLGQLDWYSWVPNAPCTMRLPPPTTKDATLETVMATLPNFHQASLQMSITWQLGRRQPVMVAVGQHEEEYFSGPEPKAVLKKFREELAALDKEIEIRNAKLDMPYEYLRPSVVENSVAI
# Assay: qHTS Assay for Inhibitors of 15-hLO (15-human lipoxygenase); note: nearly all actives have a fitted effect of over 55% in size
# Conditions: purified 15hLO-1, xylenol orange hydroperoxide absorbance; series mostly up to 57.1 µM
# How it was run: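 Compounds were preincubated 15 min at room temperature with 40 nM purified human enzyme (25 mM Hepes pH 7.5, 0.01% Triton X-100); 50 uM arachidonic acid reacted 6 min. Fe-xylenol orange detection, 30 min, absorbance ratio 573/405 nm.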
# Potency is the fitted concentration of half-maximal effect.
SMILES,Potency,"activity change, negative = inhibition"
CC(=O)OC1CCC2(O)CC1(C)CCC1C2CC1(C)C (stereo unspecified),,inactive
CCC(C)C(N)C1=NC(C(=O)NC(CC(C)C)C(=O)NC(CCC(=O)O)C(=O)NC(C(=O)NCCCCC2NC(=O)C(CC(N)=O)NC(=O)C(CC(=O)O)NC(=O)C(Cc3cnc[nH]3)NC(=O)C(Cc3ccccc3)NC(=O)C(C(C)CC)NC(=O)C(CCCN)NC2=O)C(C)CC)CS1 (stereo not drawn) (cyclo(DNK([Ile-Glu-Leu-X2])[Orn]IFH); configuration not given here),,inactive
C#CCC(C(=O)OC)(C(=O)OC)C(C[N+](=O)[O-])c1ccccc1 (stereo unspecified),,-3.59% [at 11.4 µM]
CCCS(=O)(=O)C(=C1Nc2ccccc2N1)S(=O)(=O)CCC,,inactive
C[C@H]1CC[C@H](C(=O)O)N[C@@H]1c1ccc(C#Cc2ccccc2)cc1,,-4.38% [at 11.4 µM]
CC(C)=CCC/C(C)=C/CC/C(C)=C/CC/C(C)=C/CO,,inactive
CCOc1ccc2[nH]c(=O)c(CN(Cc3nnnn3CCc3ccccc3)CC3CCCO3)cc2c1 (stereo unspecified),,inactive
C=CCOC(=O)C(C(C)=O)C(NC(=O)OC)c1ccccc1 (stereo unspecified),,13.9% [at 11.4 µM]
CCC1=C/C(=C\c2ccc3c(c2)OCO3)C(=O)S1,25.1 µM (active),
COC(=O)[C@@H]1CC[C@H](C)[C@@H](c2ccc(C)cc2)N1C(=O)c1ccc(/C=N\O[C@@H](C)c2cn([C@H](CO)Cc3ccccc3)nn2)cc1,,-7.8% [at 11.4 µM] and 0.419% [at 11.4 µM]
COc1ccc(-c2n[nH]c(C)c2-c2ccc(OC)c(OC)c2)c(O)c1,,inactive
COC(=O)c1ccc2c(=O)n(CC3CCCO3)c(=S)[nH]c2c1 (stereo unspecified),,inactive
COC(=O)CSC1=C(C#N)C(c2ccccc2OC)C(C(=O)OC)C(=O)N1 (stereo unspecified),,-4.29% [at 11.4 µM]
CCN(CC)c1ccc2oc(=O)c(C)nc2c1,25.1 µM (active),
CCC(CCC(C)C1CCC2C3CC=C4CC(O)CC[C@@]4(C)C3CC[C@@]12C)C(C)C (stereo partly specified),,inactive
CC(C)c1ccc2c(c1)c(SC(C)(C)C)c(CC(C)(C)C(=O)O)n2Cc1ccc(Cl)cc1,12.6 µM (active),
CO[C@H]1COC(=O)[C@@H](OCc2ccccc2)/C=C\[C@H](C)[C@@H](OC)COC(=O)[C@H](OCc2ccccc2)/C=C\[C@@H]1C,,-2.96% [at 11.4 µM]
CC(C)NC(=O)N1CCC2(CC1)CCN(C(=O)c1cccn1C)CC2,,inactive
CO[C@@H]1COC(=O)[C@H](Cc2ccccc2)NC(=O)C/C=C\[C@@H](C)[C@H](OC)COC(=O)[C@@H](C)NC(=O)C/C=C\[C@H]1C,,2.31% [at 11.4 µM] and 5.99% [at 11.4 µM]
C/C(O)=C\c1nc(=O)c2c(C)cc(C)nc2n1-c1ccccc1,,inactive
CC(C)Cn1c(CCC(=O)O)ccc1-c1cccs1,,inactive
Cc1nc2ccccc2c(=O)n1CCCn1ccnc1,,inactive

SMILES,Potency,"activity change, negative = inhibition"
Cc1cccc(C)c1NC(=O)CCCSc1nnc(-c2ccco2)n1-c1ccccc1,,inactive
COc1ccc(/C=C/C(=O)c2ccc(OC)cc2O)cc1,,-1.36% [at 11.4 µM]
O=C(CSc1nnc2scc(-c3ccc(F)cc3)n12)NCc1ccco1,,inactive
CC(C)=CCC/C(C)=C/CO/N=C1/C[C@@H](O)[C@@H](O)[C@@H]2[C@@H]3C(=O)N(C(C)(C)C)C(=O)[C@H]3CC[C@H]12,,-9.71% [at 11.4 µM]
CCCNC(=O)OC[C@@H]1O[C@H](c2ccccc2)C=C[C@@H]1Oc1ccc(OC)cc1,,6.55% [at 11.4 µM]
Nc1cc(=O)nc(SCc2ccccc2)n1Cc1ccco1,,inactive
COC(=O)Nc1c(C)n(C)n(-c2ccccc2)c1=O,,inactive
COCCCNC(=O)c1c(F)c(F)c(F)c(F)c1F,,inactive
CN(C)CCCCNC(=O)c1ccc(Cc2nc3ccccc3[nH]2)cc1,,inactive
C=CC(=O)c1ccc2ccccc2c1,12.6 µM (active),
C[C@@H](c1ccccc1)N1C(=O)[C@H]2[C@H]3[C@H](O)[C@H](O)C/C(=N/OC[C@@H](O)COCc4ccco4)[C@@H]3CC[C@@H]2C1=O,,0.315% [at 11.4 µM]
Cc1ccc(C2CC(c3cccc(C)c3)n3nc(N)nc3N2)cc1 (stereo unspecified),,inactive
C=C1C([C@@]2(C)C(OC(C)=O)CC(=O)O[C@@](C)(COC(C)=O)C2CC(=O)OC)C(OC=O)C(OC(=O)C(O)C(C)CC)[C@]2(C)C(c3ccoc3)CC(=O)C12O (stereo partly specified),,inactive
CCOC(=O)CSC1=C(C#N)C(c2sccc2C)CC(=O)N1 (stereo unspecified),,inactive
C=C1C(=O)C23C(O)C1CCC2[C@]12COC3(O)C(O)C1C(C)(C)CC[C@H]2O (stereo partly specified),,inactive
CN1CCc2nc(-c3ccccc3)c(-c3ccccc3)cc2C1,,3.18% [at 11.4 µM]
COC1[C@H](OC(N)=O)C(O)[C@H](Oc2ccc3c(O)c(NC(=O)c4ccc(O)c(CC=C(C)C)c4)c(=O)oc3c2C)OC1(C)C (stereo partly specified),,inactive
CO/N=C\[C@@H](C)[C@H](OCc1ccccc1)C(C)C,,6.43% [at 11.4 µM]
O=C1C[C@@H](O)[C@@H](O)[C@H]2[C@@H]3C(=O)N(Cc4ccc5c(c4)OCO5)C(=O)[C@@H]3CC[C@H]12,,6.76% [at 11.4 µM] and -0.286% [at 11.4 µM]
O=C(c1ccco1)N1CCC2(CC1)CCN(c1ncccn1)CC2,,inactive
CC(C)(O)CCC(O)[C@@](C)(O)C1CC[C@]2(O)C3=CC(=O)C4CC(O)C(O)C[C@]4(C)C3CC[C@]12C (stereo partly specified),,inactive
COc1ccccc1OCCNCC(O)COc1cccc2[nH]c3ccccc3c12 (stereo unspecified),,inactive

SMILES,Potency,"activity change, negative = inhibition"
N#CC1=C(N)Oc2c(sc3ccccc23)C1c1ccco1 (stereo unspecified),3.98 µM (active),
Cc1ccc(S(=O)(=O)C(C#N)c2nc3ccccc3nc2N2CCCC2)cc1C (stereo unspecified),12.6 µM (active),
O=C(NCc1ccccn1)c1ccc2nc(-c3ccco3)c(-c3ccco3)nc2c1,3.16 µM (active),
Clc1ccc(CSc2nnc([C@@H]3CCCN3)o2)cc1,,inactive
C/C(CCN1CCCCc2nc(C)c(C)cc21)=N\O[C@@H](C)c1cn([C@@H]2COC[C@@H]2O)nn1,,3.97% [at 11.4 µM]
COC(=O)Cc1csc(Nc2c(C)n(C)n(-c3ccccc3)c2=O)n1,,inactive
Cc1ccc(C)c(NC(=O)CSc2nnc(Cc3cccn3C)n2-c2ccc(F)cc2)c1,,inactive
CCOC(=O)N1CCN(CC(=O)Nc2cc(C)nn2-c2nc3ccccc3s2)CC1,,inactive
Cc1cc(C)cc(C#CC2C=CC(Oc3ccc(C4CCCC4)cc3)C(CO)O2)c1 (stereo unspecified),,-14.1% [at 11.4 µM]
O=C(CSc1nnc(-c2ccco2)n1-c1ccccc1)NCCc1ccccc1,6.31 µM (active),
CC(C)=CC1C(C(=O)O)C1(C)C (stereo unspecified),,inactive
CC(=O)Oc1c2c(c3c(c1CC=C(C)C)O[C@@]14C(=CC5CC1C(C)(C)OC4(C/C=C(\C)C(=O)O)C5=O)C3=O)OC(C)(CCC=C(C)C)C=C2 (stereo partly specified),,inactive
Cc1ccc(-c2nc(CS(=O)CC(=O)N3CCN(c4ncccn4)CC3)c(C)o2)cc1 (stereo unspecified),,inactive
CC(C)(C)c1ccc(OC2C=CC(C#Cc3ccccc3)OC2CO)cc1 (stereo unspecified),,-12.4% [at 11.4 µM]
COc1ccc(C2CC(=O)c3c(O)cc(OC4OC(COC5OC(C)C(O)C(O)C5O)C(O)C(O)C4O)cc3O2)cc1O (stereo unspecified),,inactive
CCC(=O)Nc1sc(C(=O)N2CCCCC2)c(C)c1C#N,,inactive
CCOC(=O)c1cccc(NC(=O)CCn2nnc3ccccc32)c1,,inactive
Cc1cc(C(=O)Nc2c(C)n(C)n(-c3ccccc3)c2=O)cs1,1.58 µM (active),
COc1ccc(CC(=O)Nc2ccc(-c3nnc(-c4ccccc4)o3)cc2)cc1,,inactive
O=c1cc(-c2ccc(O)c(O)c2)oc2cccc(O)c12,0.398 µM (active),
CC(=O)OCC(=O)[C@@]1(O)CCC2C3CCC4=CC(=O)CC[C@@]4(C)[C@]3(F)C(O)C[C@]21C (stereo partly specified),,inactive
Cc1c(NC(=O)C(C)OC(=O)c2cc3c4ccccc4n(C)c3s2)c(=O)n(-c2ccccc2)n1C (stereo unspecified),31.6 µM (active),

# Source: PubChem BioAssay AID887 (National Center for Advancing Translational Sciences (NCATS), 2007)
